According to PubChem BioAssay (Tox21):
“And” between values parts separate entries of the source, which are not always exact repeats. Equal entries are not always repeated. Inconclusive results are not listed. The source made the active and inactive calls. Unless noted, calls follow the shape of the dose curve; as a rule, active = well fitted curve in the direction sought with a large enough effect in the repeat runs; inconclusive = weak or mixed curves; inactive = no such curve, though single readings can be large; an effect the other way counts as inactive or inconclusive.

Key:
[1] = molecular target: Luciferin 4-monooxygenase (Photinus pyralis) (UniProt P08659); experiment: qHTS assay to identify small molecule inhibitors of firefly luciferase (AID 1224835); also: nearly all actives have a fitted effect of over 25% in size; also: potency is read from the fitted curve at half-maximal effect
Luciferin 4-monooxygenase (Photinus pyralis), sequence (P08659 whole entry, looked up): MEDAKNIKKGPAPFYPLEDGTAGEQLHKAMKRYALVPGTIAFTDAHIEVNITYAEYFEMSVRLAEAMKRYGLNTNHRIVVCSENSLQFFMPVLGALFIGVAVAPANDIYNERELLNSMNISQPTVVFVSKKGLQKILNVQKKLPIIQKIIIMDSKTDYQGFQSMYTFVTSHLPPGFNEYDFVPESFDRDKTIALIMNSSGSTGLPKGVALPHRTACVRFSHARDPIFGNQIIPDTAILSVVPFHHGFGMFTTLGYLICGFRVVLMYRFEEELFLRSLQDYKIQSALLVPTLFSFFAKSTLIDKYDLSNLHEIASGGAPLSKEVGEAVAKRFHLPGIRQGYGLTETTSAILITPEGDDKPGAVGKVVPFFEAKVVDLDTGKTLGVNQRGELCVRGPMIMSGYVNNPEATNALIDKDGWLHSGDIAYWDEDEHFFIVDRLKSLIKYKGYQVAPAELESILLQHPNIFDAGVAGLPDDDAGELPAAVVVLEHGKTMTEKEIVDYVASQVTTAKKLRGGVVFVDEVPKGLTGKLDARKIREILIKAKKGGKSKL
Method in brief: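 Inhibition of purified Photinus luciferase is measured by luminescence. Substrate levels (D-luciferin, ATP) sit at their KM values. Each compound is tested in a concentration series.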

[2] = qHTS assay to identify small molecule agonists of the constitutive androstane receptor (CAR) signaling pathway - cell viability counter screen (AID 1224836); also: nearly all actives have a fitted effect of over 45% in size
Method in brief: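 HepG2 cells stably carrying hCAR and a CYP2B6-2.2kb reporter; 15-concentration compounds plus PK11195 (final 0.75 uM), 23 hr at 37 C/5% CO2. Viability read by CellTiter-Fluor fluorescence.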

[3] = qHTS assay to identify small molecule antagonists of the constitutive androstane receptor (CAR) signaling pathway - cell viability counter screen (AID 1224837); also: nearly all actives have a fitted effect of over 45% in size
Method in brief: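 Fluorescence from CellTiter-Fluor served as the viability signal. Human hepatoma HepG2 cells stably bearing hCAR and CYP2B6-2.2kb received compound plus CITCO (50 nM final) for 23 hr.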

[4] = molecular target: Nuclear receptor subfamily 1 group I member 3 (Homo sapiens) (UniProt Q14994); experiment: qHTS assay to identify small molecule antagonists of the constitutive androstane receptor (CAR) signaling pathway (AID 1224838);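 also: HepG2 cells stably expressing hCAR with CYP2B6 luciferase reporter stimulated by CITCO; nearly all actives have a fitted effect of over 40% in size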; also: potency is read from the fitted curve at half-maximal effect
Nuclear receptor subfamily 1 group I member 3 (Homo sapiens), sequence (Q14994 whole entry, looked up): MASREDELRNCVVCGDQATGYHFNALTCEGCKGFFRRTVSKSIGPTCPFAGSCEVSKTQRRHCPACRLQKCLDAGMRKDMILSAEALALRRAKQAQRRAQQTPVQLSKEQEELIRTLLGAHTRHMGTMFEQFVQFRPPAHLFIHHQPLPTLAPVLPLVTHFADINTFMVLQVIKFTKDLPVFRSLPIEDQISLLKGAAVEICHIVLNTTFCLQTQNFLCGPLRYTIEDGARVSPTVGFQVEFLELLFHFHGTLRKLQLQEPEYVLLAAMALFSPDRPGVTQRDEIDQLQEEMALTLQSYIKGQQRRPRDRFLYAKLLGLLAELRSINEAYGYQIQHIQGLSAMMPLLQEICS
Method in brief: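 Quantitative HTS in double-stable HepG2-CYP2B6-hCAR cells. After 4 h plating, cells get compound (15 concentrations) and CITCO at 50 nM final, incubate 24 h at 37 C, then ONE-Glo luminescence is read.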

[5] = molecular target: Nuclear receptor subfamily 1 group I member 3 (Homo sapiens) (UniProt Q14994); experiment: qHTS assay to identify small molecule agonists of the constitutive androstane receptor (CAR) signaling pathway (AID 1224839); also: nearly all actives have a fitted effect of over 15% in size; also: potency is read from the fitted curve at half-maximal effect;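 as to activation: HepG2 cells stably carrying human CAR and a CYP2B6 luciferase reporter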
Method in brief: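 HepG2 cells stably co-transfected with hCAR and a CYP2B6-2.2kb luciferase reporter; compounds at 15 concentrations with 0.75 uM PK11195 present. After 24 hr at 37 C, luciferase read by ONE-Glo luminescence.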

[6] = qHTS assay to identify small molecule antagonists of the estrogen related receptor signaling pathway with the pleiotropic PPARgamma coactivator (PGC) from Tox21 10K library - cell viability counter screen (AID 1224840; active = well fitted cell-killing curve with a large enough effect in the repeat runs, not every such curve was filed as active; also: nearly all actives have a fitted effect of over 40% in size)
Method in brief: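 Compounds in DMSO, alongside positive and negative controls, were pinned onto PGC/ERR cells (2,000 per well). Exposure lasted 17.5 hours at 37 C, followed by a 30-minute CellTiter-Fluor incubation and fluorescence reading.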

[7] = qHTS assay to identify small molecule antagonists of the estrogen related receptor signaling pathway with the pleiotropic PPARgamma coactivator (PGC) from Tox21 10K library (AID 1224841; call rule not given here; also: actives are mostly falling curves and most rising ones were filed inactive; nearly all actives have a fitted effect of over 50% in size)
Method in brief: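 Compound exposure ran 18 hours at 37 C in PGC/ERR cells (2,000/well) that had first rested 6 hours in a 37 C/5% CO2 incubator. Luciferase activity was then detected with One-Glo after a 30-minute room-temperature step.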

[8] = qHTS assay to identify small molecule agonists of the estrogen related receptor signaling pathway with the pleiotropic PPARgamma coactivator (PGC) from Tox21 10K library (AID 1224842); also: nearly all actives have a fitted effect of over 15% in size
Method in brief: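 Luminescence from One-Glo (30 min, room temperature) measured after PGC/ERR cells had 18 h at 37 C with pinned compound (23 nL in DMSO). Cells had been seeded at 2,000 per well and pre-incubated 6 h.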

[9] = qHTS assay to identify small molecule agonists of the hypoxia (HIF-1) signaling pathway - cell viability counter screen (AID 1224844; calls by dose curve; also: nearly all actives have a fitted effect of over 50% in size)
Method in brief: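 Luminescent ATP content (CellTiter-Glo, 30 min, room temperature) served as the viability measure in HRE-bla ME-180 cells exposed to compounds for 17 hrs in low-serum medium (0.5% dialyzed FBS).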

[10] = qHTS assay to identify small molecule agonists of H2AX (AID 1224845; active = well fitted activation curve with a large enough effect in the signal ratio in the repeat runs, not every such curve was filed as active; the % refers to the signal ratio)
Method in brief: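 Phospho-H2AX Ser139 measured by HTRF (ex 320 nm; em 665 and 620 nm) after 24 hr antibody incubation. Compounds, 15 concentrations, 0.76% DMSO, were applied to CHO-K1 cells for 3hr at 37C before lysis.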

[11] = qHTS assay to identify small molecule agonists of the hypoxia (HIF-1) signaling pathway (AID 1224846; active = well fitted activation curve with a large enough effect in the signal ratio in the repeat runs, not every such curve was filed as active; the % refers to the signal ratio)
Method in brief: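 Measured by blue/green FRET after loading CCF4-AM: beta-lactamase expressed from a hypoxia response element in ME-180 cells. Test agents were delivered in DMSO and left 17 hrs; cells had been plated 5 hrs earlier in low-serum (0.5% dialyzed FBS) medium.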

[12] = qHTS assay to identify small molecule agonists of H2AX - cell viability counter screen (AID 1224847; calls by dose curve;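 also: wild-type CHO-K1 cells; top concentration of the series differs between compounds; nearly all actives have a fitted effect of over 30% in size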)
Method in brief: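 CHO-K1 cells plated overnight at 37C, then exposed 3 h at 37C to compounds at 15 concentrations (0.76% DMSO final). Viability by CellTiter-Glo luminescence after 30 min at room temperature.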

[13] = qHTS assay to identify small molecule antagonists of the estrogen related receptor (ERR) signaling pathway from Tox21 library (AID 1224848); also: nearly all actives have a fitted effect of over 50% in size; also: potency is read from the fitted curve at half-maximal effect
Method in brief: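 Antagonist-mode screen of the Tox21 10K library in an NTP-provided ERR reporter cell line; 18 h compound exposure at 37 C, luminescence measured with ONE-Glo.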

[14] = qHTS assay to identify small molecule agonists of the estrogen related receptor (ERR) signaling pathway from Tox21 library (AID 1224849; calls by dose curve; also: nearly all actives have a fitted effect of over 15% in size); settings: ERR reporter cell line, ONE-Glo luciferase, 18 h
Method in brief: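 We plated ERR reporter cells, waited 6 h, added compounds in DMSO by pin tool and incubated them 18 h at 37 C. ONE-Glo was then added and luminescence read after 30 min.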

[15] = qHTS RealTime-Glo MT Cell Viability Assay in HepG2 cells - 24 hour (AID 1224867); also: nearly all actives have a fitted effect of over 50% in size
Method in brief: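 Viability was tracked continuously by NanoLuc luminescence from prosubstrate reduced by living HepG2 cells, at successive time points over 40 h of compound exposure. Cells with reagent were preincubated 5 h at 37 °C before compound addition.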

[16] = qHTS RealTime-Glo MT Cell Viability Assay in HEK293 cells - 32 hour (AID 1224868); also: nearly all actives have a fitted effect of over 50% in size; also: potency is read from the fitted curve at half-maximal effect
Method in brief: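 Viability tracked continuously by luminescence as live cells reduce a prosubstrate for NanoLuc; HEK293 cells preincubated 5 h, compound-treated at 37 C, and read at 0, 8, 16, 24, 32 and 40 h.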

[17] = A CellTox Green Cytotoxicity Assay to monitor cytotoxicity in HEK293 cells - 0 hour (AID 1224869); also: nearly all actives have a fitted effect of over 50% in size
Method in brief: (§1)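 Each value comes from one timepoint of a single continuous run in which HEK293 cells with CellTox Green were exposed to compound for up to 40 h at 37 C, dye fluorescence rising with cell death.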

[18] = qHTS RealTime-Glo MT Cell Viability Assay in HepG2 cells - 40 hour (AID 1224870); also: nearly all actives have a fitted effect of over 50% in size
Method in brief: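 Real-time viability: cells seeded at 600 per well together with NanoLuc and cell-permeant prosubstrate, compounds added after 5 h incubation. Luminescence tracked at 0, 8, 16, 24, 32 and 40 h of exposure.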

[19] = A CellTox Green Cytotoxicity Assay to monitor cytotoxicity in HEK293 cells - 40 hour (AID 1224871); also: nearly all actives have a fitted effect of over 45% in size
Method in brief: as §1

[20] = molecular target: Thyrotropin receptor (Homo sapiens) (UniProt P16473); experiment: qHTS assay to identify small molecule agonists of the thyroid stimulating hormone receptor (TSHR) signaling pathway (AID 1224843; calls by dose curve; also: nearly all actives have a fitted effect of over 45% in size)
Thyrotropin receptor (Homo sapiens), sequence (P16473 whole entry, looked up): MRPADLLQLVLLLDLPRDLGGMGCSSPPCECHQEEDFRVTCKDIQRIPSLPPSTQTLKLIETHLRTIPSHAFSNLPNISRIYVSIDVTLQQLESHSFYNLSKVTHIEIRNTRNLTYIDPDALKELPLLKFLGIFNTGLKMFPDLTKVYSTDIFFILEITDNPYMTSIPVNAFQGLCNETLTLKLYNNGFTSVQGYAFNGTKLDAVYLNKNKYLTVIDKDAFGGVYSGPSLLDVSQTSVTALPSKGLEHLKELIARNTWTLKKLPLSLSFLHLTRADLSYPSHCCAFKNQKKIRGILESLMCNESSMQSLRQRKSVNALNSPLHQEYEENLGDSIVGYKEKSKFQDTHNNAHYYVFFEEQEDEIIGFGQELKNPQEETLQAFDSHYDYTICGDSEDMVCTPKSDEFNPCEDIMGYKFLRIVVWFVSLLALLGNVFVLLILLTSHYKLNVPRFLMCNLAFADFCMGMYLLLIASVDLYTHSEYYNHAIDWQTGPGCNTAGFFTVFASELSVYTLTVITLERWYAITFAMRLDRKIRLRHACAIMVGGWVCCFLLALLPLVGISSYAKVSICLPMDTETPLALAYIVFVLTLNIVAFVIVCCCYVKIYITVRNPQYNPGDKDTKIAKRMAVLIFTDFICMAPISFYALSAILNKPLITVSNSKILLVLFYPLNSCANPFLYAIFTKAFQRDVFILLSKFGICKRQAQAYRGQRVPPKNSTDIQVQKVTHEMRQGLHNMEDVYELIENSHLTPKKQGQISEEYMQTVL
Method in brief: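 Screening of the Tox21 10K collection used HEK293 cells engineered with TSHR at 800 cells per well. After a 30-min room-temperature compound exposure, HTRF cAMP reagents were added and fluorescence recorded 1 h later.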
% is scaled to controls: 0 for no effect and ±100 for the full control effect.

COC1=CC(=O)C[C@@H](C)[C@]12Oc1c(Cl)c(OC)cc(OC)c1C2=O
active: Potency [4] 9.6 µM and 13.7 µM | Potency [13] 4.81 µM and 7.7 µM and 5.96 µM
inactive: Potency [1] | Potency [2] | Potency [3] | Potency [5] | Potency [6] | Potency [7] | Potency [8] | Potency [9] | Potency [10] | outcome [11] | Potency [12] | activity change, positive = activation ([14]; at 42.5 µM (top of the series)) -32% | activity change, positive = activation ([14]; at 92.4 µM (top of the series)) -36.3% and -39.4% | outcome [15] | Potency [16] | Potency [17] | outcome [18] | Potency [19]

CCCCCCCC(=O)OCC(O)CO (stereo not drawn)
inactive: Potency [1] | Potency [2] | Potency [3] | Potency [4] | Potency [5] | Potency [6] | Potency [7] | Potency [8] | Potency [9] | Potency [10] | outcome [11] | Potency [12] | Potency [13] | activity change, positive = activation ([14]; at 92.4 µM (top of the series)) 1.37% | outcome [15] | Potency [16] | Potency [17] | outcome [18] | Potency [19]

Cc1cccc2ccccc12
inactive: Potency [1] | Potency [2] | Potency [3] | Potency [4] | Potency [5] | Potency [6] | Potency [7] | Potency [8] | Potency [20] | Potency [9] | Potency [10] | outcome [11] | Potency [12] | Potency [13] | activity change, positive = activation ([14]; at 92.4 µM (top of the series)) -5.59% and 0.133% | outcome [15] | Potency [16] | Potency [17] | outcome [18] | Potency [19]

COc1cc(O)c(C(=O)c2ccccc2)cc1S(=O)(=O)O
inactive: Potency [1] | Potency [2] | Potency [3] | Potency [4] | Potency [5] | Potency [6] | Potency [9] | Potency [10] | outcome [11] | Potency [12] | outcome [15] | Potency [16] | Potency [17] | outcome [18] | Potency [19]

CC(C)CC(C)CC(O)CC(C)C (stereo not drawn)
inactive: Potency [1] | Potency [2] | Potency [3] | Potency [4] | Potency [5] | Potency [6] | Potency [7] | Potency [8] | Potency [9] | Potency [10] | Potency [13] | activity change, positive = activation ([14]; at 92.4 µM (top of the series)) 3.18% and 4.59% | outcome [15] | Potency [16] | Potency [17] | outcome [18] | Potency [19]

O=c1c(-c2ccc(O)cc2)coc2cc(O)cc(O)c12
active: Potency [1] 13.9 µM and 11.2 µM and 9.77 µM | Potency [5] 15.1 µM and 9.69 µM and 13.3 µM | Potency [16] 24.5 µM
inactive: Potency [2] | Potency [3] | Potency [4] | Potency [6] | Potency [20] | Potency [9] | outcome [15] | Potency [17] | outcome [18] | Potency [19]

COc1ccccc1O
inactive: Potency [1] | Potency [2] | Potency [3] | Potency [4] | Potency [5] | Potency [6] | Potency [9] | Potency [10] | Potency [12] | outcome [15] | Potency [16] | Potency [17] | outcome [18] | Potency [19]
